Rows were chosen to be rich in hits. Some 0.64% of all compounds tested hit in one or more screens of this group.
EPAC2 antagonist – antagonists of human EPAC2; Q8WZA2; EPAC2 GEF exchange of Rap1B-BODIPY-GDP, fluorescence; Potency, µM (highest dose often 114 µM), actives largely listed as inhibitors; 360,000 tested, 0.18% active; AID 720708; note: nearly all actives have a fitted effect of over 45% in size
EPAC1 agonist – activates human EPAC1 exchange factor; O95398; EPAC1 agonist qHTS, biochemical assay; response scale: 100% = response to 6.5 mM cAMP; Potency, µM (titrated, usually from 154 µM), hits mostly activators; 360,000 tested, 0.073% active; AID 720707; note: nearly all actives have a fitted effect of over 60% in size
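Nucleotide exchange by EPAC1 (100 nM) on Rap1B–BODIPY-GDP (250 nM) in the presence of 50 uM GDP is tracked fluorescently at 480/540 nm over 30 min. Signals are normalized to a 6.5 mM cAMP control.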
EPAC1 antagonist – antagonists of human EPAC1; O95398; 360,000 tested, 0.14% active; Potency, µM (highest dose often 115 µM), actives largely listed as inhibitors; AID 720709; EPAC1 GEF assay, Rap1b-BODIPY-GDP exchange fluorescence; note: nearly all actives have a fitted effect of over 50% in size
IL-2 act – activators of IL-2; IL-2 activation reporter assay, cell-based qHTS; stimulated with anti-CD3/CD4/CD28 beads; in transgenic mouse T cells; activation, % (series mostly up to about 46 µM); 360,000 tested, 0.065% active; in the data active = activation above about 50%; inconclusive = mostly about 30% to 49%
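Quantitative HTS in unstimulated transgenic mouse T cells, with memory T cells as non-tolerant control and PMA/ionomycin as tolerance-bypass control. Compound pretreatment lasted 60 minutes before 18 h bead stimulation; EGFP/DsRed fluorescence read.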
PKM2 act – increases activity of human pyruvate kinase M2; P14618; purified PKM2, Kinase-Glo ATP luminescence, activation; response scale: 0% is enzyme alone, no compound; Potency, µM (titrated, usually from 57.5 µM), hits mostly activators; 260,000 tested, 0.34% active; AID 1631; note: nearly all actives have a fitted effect of over 55% in size
Target sequence (P14618 whole entry, looked up): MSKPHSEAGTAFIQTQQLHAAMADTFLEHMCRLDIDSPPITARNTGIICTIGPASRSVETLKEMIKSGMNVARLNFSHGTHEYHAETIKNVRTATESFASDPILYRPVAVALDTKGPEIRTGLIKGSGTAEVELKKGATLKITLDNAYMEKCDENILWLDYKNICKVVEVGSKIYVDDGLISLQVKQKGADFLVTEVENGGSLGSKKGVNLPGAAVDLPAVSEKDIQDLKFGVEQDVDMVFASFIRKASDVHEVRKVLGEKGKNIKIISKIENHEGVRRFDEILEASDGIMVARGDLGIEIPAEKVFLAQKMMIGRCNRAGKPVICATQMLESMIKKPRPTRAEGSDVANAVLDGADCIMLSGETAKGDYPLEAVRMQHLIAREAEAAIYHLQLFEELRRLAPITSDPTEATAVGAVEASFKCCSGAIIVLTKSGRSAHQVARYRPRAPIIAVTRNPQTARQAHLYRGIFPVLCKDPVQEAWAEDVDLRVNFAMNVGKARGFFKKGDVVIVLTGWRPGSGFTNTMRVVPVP
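Purified hPK-M2 (>95%) run at intermediate activity with 0.1 mM ADP and 0.5 mM PEP in 50 mM imidazole pH 7.2, KCl, MgCl2; 1 h room temperature. ATP formed read by Kinase-Glo luminescence; normalized to uninhibited and no-enzyme controls.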
EPAC2 ag – agonists of human EPAC2 (RAPGEF4) | Q8WZA2 | EPAC2 activation, biochemical qHTS; response scale: 100% = 6.5 mM cAMP response | Potency, µM (highest dose often 154 µM), most hits filed as activators | 360,000 tested, 0.079% active | AID 720711; note: nearly all actives have a fitted effect of over 50% in size
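Setup: EPAC2 100 nM, labeled Rap1B complex 250 nM, free GDP 50 uM. Compound titrations pinned in, brief spin, 5 min room temperature incubation. Kinetic fluorescence read over 30 min, normalized to 6.5 mM cAMP.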
Each line names hits and unclear results; the compound was inactive in the other large screens. Unless noted, calls come from the whole dose curve; as a rule, active = well fitted curve in the direction sought with a large enough effect; inconclusive = small, poorly fitted or top-dose-only effect, or another doubt; inactive = no such curve, though single readings can be large; an effect the other way counts as inactive or inconclusive.

CN1OC[C@@H]2CN(C(=S)Nc3ccc(C#N)cc3)[C@H](c3ccc(N4CCCCC4)cc3)C[C@@H]21	none (no result: PKM2 act)
COc1cccc(Cn2nc3c4cc(F)ccc4n(Cc4ccc(F)cc4)cc-3c2=O)c1	none (no result: PKM2 act)
COc1cccc(/C=N/Nc2ccc(S(=O)(=O)O)cc2)c1O	none
COc1ccc(-c2csc(NC(=O)c3ccccc3F)n2)cc1	none
O=C(NCc1ccc2c(c1)OCO2)C1CCN(S(=O)(=O)c2ccc(Br)s2)CC1	PKM2 act inconclusive
N#Cc1c(SCC(=O)Nc2ccc(C(F)(F)F)cc2)sc2c(O)cc(=O)[nH]c12	none
C[C@@H]1C=C[C@](Cc2ccccc2)(C(=O)NCCN2CCOCC2)N1C(=O)c1ccccc1	none (no result: EPAC2 antagonist, EPAC1 agonist, EPAC1 antagonist, IL-2 act, EPAC2 ag)
CC(=O)c1ccc(OCc2nnn(CC(=O)NS(=O)(=O)Cc3ccccc3)c2-c2ccccc2)cc1	none (no result: PKM2 act)
C[C@H](CO)N1C[C@H](C)[C@@H](CN(C)Cc2ccc(C(=O)O)cc2)Oc2c(cccc2N(C)C)C1=O	none (no result: PKM2 act)
CCN1C(=O)c2cccc3c(N)ccc(c23)C1=O	EPAC1 agonist 100µM, EPAC2 ag 63µM (no result: PKM2 act)
O=C(O)c1cccc(Cn2c(Cl)c(/C=N/NC(=O)c3ccccc3)sc2=O)c1	none
COc1ccc(C(C)C)cc1S(=O)(=O)N1CCC(C(=O)NCC2CCCO2)CC1 (configuration not stated)	none
COC(=O)Nc1ccc(S(=O)(=O)N2CCC(C(=O)NCc3ccc4c(c3)OCO4)CC2)cc1	none (no result: PKM2 act)
Nc1ccc(Sc2ccc([N+](=O)[O-])cc2)cc1	none
CCCCn1c(SCN2C(=O)c3ccccc3C2=O)nc2cc(S(N)(=O)=O)ccc21	PKM2 act 16µM
Nc1c(S(=O)(=O)O)cc(NC(=O)c2ccccc2)c2c1C(=O)c1ccccc1C2=O	EPAC2 antagonist 40µM, EPAC1 antagonist inconclusive (no result: PKM2 act)
CC1CC1c1ccc(/C=C(\C#N)C(=O)Nc2ccc(Cl)cc2Cl)o1 (configuration not stated)	none
O=S(=O)(NCc1ccccc1)c1ccc(S(=O)(=O)N(Cc2cccs2)CC2CCCO2)cc1 (configuration not stated)	EPAC2 ag 40µM
Cc1ccc(S(=O)(=O)Nc2nc(-c3ccccc3)cs2)cc1	none
CCOc1ccc(Nc2nc3c(C)cccc3cc2C#N)cc1	IL-2 act 57
Nc1ccc2c(S(=O)(=O)O)cccc2c1S(=O)(=O)O	EPAC2 antagonist 56µM (no result: PKM2 act)
Cc1ccc(S(=O)(=O)Nc2ccc(-c3nnc(SCC#N)n3C)cc2)cc1	PKM2 act 20µM
O=c1c2cn(Cc3ccc(F)cc3)c3ccccc3c-2nn1Cc1ccc(F)cc1	none (no result: PKM2 act)
NC(=S)N=Nc1c(O)[nH]c2c(Br)cc(Br)cc12	none
CC(=O)c1sc(NC(=O)C2CC(=O)N(Cc3ccccc3)C2)nc1-c1ccccc1 (configuration not stated)	EPAC1 antagonist inconclusive (no result: PKM2 act)
Cc1cc(C)c2cc(CN(CCO)C(c3nnnn3Cc3ccc(F)cc3)C(C)C)c(=O)[nH]c2c1 (configuration not stated)	none (no result: EPAC2 antagonist, EPAC1 agonist, EPAC1 antagonist, IL-2 act, EPAC2 ag)
CN(C)/C=C(\C(=O)c1ccccc1)c1nnnn1-c1ccccc1	none
Nc1nc2c(ncn2[C@@H]2O[C@H](CNC(=O)[C@H](N)Cc3cncn3COCc3ccccc3)[C@@H](O)[C@H]2O)c(=O)[nH]1	none (no result: PKM2 act)
CCc1nnc(NS(=O)(=O)c2ccc(NCc3cc(Cl)cc(Cl)c3O)cc2)s1	EPAC2 antagonist 18µM
COCC(=O)N1CCC(Oc2ccc(C(=O)NC3CCOC(C)(C)C3)cc2)CC1 (configuration not stated)	none
Cc1ccc(S(=O)(=O)Nc2ccccc2C(=O)Nc2nc(-c3ccc(F)cc3)cs2)cc1	EPAC1 antagonist 79µM
O=c1[nH]c(SCc2ccccc2F)nc2ccccc12	EPAC2 antagonist inconclusive
CC(C)C(=O)N1CCCC1(C)C(=O)Nc1ccccc1 (configuration not stated)	none (no result: PKM2 act)
C[C@@H](NC(=O)[C@@H]1CCCN1C(=O)[C@@H]1CCCN1C(=O)c1cccc2ccccc12)c1ccccc1	none (no result: PKM2 act)
O=c1ccsn1Cc1ccccc1	PKM2 act 5µM
COc1ccc(N2CCN(C(=O)C(=O)c3ccc(F)cc3)CC2)cc1	none (no result: PKM2 act)
COc1cc2c3nnc(-c4ccc(F)cc4)c-3cn(Cc3ccc(C)cc3)c2cc1OC	IL-2 act 349
Cc1cc(OCc2cc(C(=O)NCc3csc(C(C)C)n3)no2)cc(C)c1Cl	none
CCOc1cccc(CNc2ccc(O)cc2)c1OCc1ccc(Cl)cc1Cl	EPAC2 antagonist inconclusive, EPAC1 antagonist 50µM
Cc1ccc(C2=N/C(=C\c3c(C)nn(-c4ccccc4)c3N3CCCC3)C(=O)O2)cc1	EPAC2 ag 100µM
COc1ccc(NC(=O)CSc2n[nH]c(-c3ccncc3)n2)c([N+](=O)[O-])c1	none
COc1cc(NC(=O)NS(=O)(=O)c2ccc(C)cc2)cc(OC)c1	none
O=c1cc(-c2ccc(O)cc2)oc2c(-c3c(O)cc(O)c4c(=O)cc(-c5ccc(O)cc5)oc34)c(O)cc(O)c12	none (no result: PKM2 act)
Cc1ccc(C)c(S(=O)(=O)Nc2ccc(C(=O)NCC(c3ccco3)N(C)C)cc2)c1 (configuration not stated)	EPAC1 agonist 112µM (no result: PKM2 act)
N#CC1=C(N)C2=CCCC[C@H]2[C@H](c2ccc(Br)cc2)C1(C#N)C#N	PKM2 act 7.9µM
CCC(=O)N(CCc1ccccc1)Cc1cc2cccc(C)c2[nH]c1=O	none
OCC(CO)(CO)N=Cc1c(O)ccc2ccccc12	none
COc1ccc(N=C2S/C(=C\c3ccc(N4CCOCC4)o3)C(=O)N2CCc2c[nH]c3ccccc23)cc1	PKM2 act 3.2µM (no result: EPAC2 antagonist, EPAC1 agonist, EPAC1 antagonist, IL-2 act, EPAC2 ag)
COc1cc(C(c2nnnn2C(C)(C)C)N2CCN(c3nc4ccccc4s3)CC2)ccc1O (configuration not stated)	PKM2 act 25.1µM
O=[N+]([O-])c1ccccc1NCCNS(=O)(=O)c1ccc(Cl)cc1	none
CC12CCC(C(=O)NCc3ccc(F)cc3)(OC1=O)C2(C)C (configuration not stated)	none
CSc1nc(N2CCOCC2)c2c3c(sc2n1)CCCC3	EPAC2 antagonist 18µM
Cc1ccc(CN(C)C(=O)c2ccccc2Oc2ccccc2)o1	PKM2 act 28.2µM
O=Cc1cccc(OCc2cccc3ccccc23)c1	none (no result: PKM2 act)
O=[N+]([O-])c1ccc(NCCCNS(=O)(=O)c2ccc(Cl)cc2)c(Cl)c1	PKM2 act 14µM
O=C(CCCN1C(=O)/C(=C\c2cccs2)SC1=S)NNC(=O)c1ccncc1	none
CCC(=O)N1CCc2cc(Br)cc(S(=O)(=O)N(C)c3ccc(OC)cc3)c21	none
C=CCOc1ccc(Cl)cc1-c1noc(-c2csc([C@H]3C[C@H](O)[C@@H](CO)O3)n2)n1	none (no result: PKM2 act)

Assay outcomes: PubChem BioAssay, National Center for Advancing Translational Sciences (NCATS)
